MARV entry inh: Marburg virus entry inhibition. Potency, µM (series often up to 37.8 µM), most hits filed as inhibitors. AID 540276. 300,000 tested, 1.8% active. Marburg virus pseudotyped entry inhibition, cell reporter; calls by dose curve; tested in HEK293 cells
HCMV antiviral: inhibitors of human cytomegalovirus | HFF cells, HCMV-luciferase reporter, 72 h; stronger effect = lower value | activity change, negative = inhibition, % at 57.5 µM | 410,000 tested, 4.5% active; in the data active means activity change below about -60%; inconclusive means no clear call, values can overlap the other calls; inactive means above about -39%
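Compounds were evaluated in HFFs infected with an HCMV luciferase reporter virus (MOI 1 PFU/cell). Luciferase in lysates collected 72 h post infection served as the replication measure.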
FMDV antiviral: blocks foot and mouth disease virus; 410,000 tested, 1.2% active; Potency, µM (top dose mostly 57.9 µM), usual class: inhibitors; FMDV antiviral cell-based qHTS; calls by dose curve; tested in HEK293T cells; further: read-out not given here; nearly all actives have a fitted effect of over 45% in size
LASV entry inh: blocks Lassa virus binding to or entry into cells | Lassa virus pseudotype entry inhibition, cell reporter | Potency, µM (series often up to 37.9 µM), most hits filed as inhibitors | 300,000 tested, 1.2% active; calls by dose curve; tested in HEK293 cells; further: nearly all actives have a fitted effect of over 50% in size
Numbers stand for hits; n = inactive; u = inconclusive; x = no result shown; + = active, no number. A selection: hits, their analogues and other compounds. The true share with any hit is near 6.2%.

SMILES	MARV entry inh	HCMV antiviral	FMDV antiviral	LASV entry inh
Cc1ccc(C(=O)NCC2CCCO2)cc1S(=O)(=O)N1CCCCC1 (configuration not stated)	n	n	n	n
CCOc1ccc(C(=O)OCC(=O)Nc2cc(S(=O)(=O)N3CCOCC3)ccc2N2CCOCC2)cc1	x	n	n	x
CN(CC(=O)N1CCCCC1)S(=O)(=O)c1cccc2nsnc12	x	n	n	x
CCN(CC)S(=O)(=O)c1cc(C(=O)Nc2cc(C)on2)ccc1Cl	n	-64	n	n
COc1ccc(N2CCN(C(=O)COC(=O)c3oc4ccc(OC)cc4c3C)CC2)cc1	n	n	n	n
CCc1ccccc1OCC(=O)Nc1cccc(S(=O)(=O)NCc2ccco2)c1	x	n	n	x
COc1cccc(/C=N/NC(=O)c2cc3c(OC)ccc(OC)c3[nH]2)c1O	x	-99	n	x
CC(C)(C)NC(=O)CN(C(=O)C(=O)Nc1ccc2c(c1)OCCO2)C1CC1	n	n	n	n
CC[C@H](C)[C@@H](C(=O)NCCCCCCCCCCC(=O)N1CCN(C(=O)OC(C)(C)C)CC1)n1cc(CCCCCNC(=O)OC(C)(C)C)nn1	x	-69	u	x
Cc1ccc(-c2ccccc2)n1-c1ccc(C(=O)O)cc1	n	n	n	n
CS(=O)(=O)N1CCc2cc(C(=O)Nc3ccc(C(F)(F)F)cc3)ccc21	n	-62.8	n	u
CCCOc1ccc(S(=O)(=O)N2CCN(C)CC2)c2ccccc12	n	-61	n	n
CCC(=O)Nc1cccc(C2=NOC3(C2)C[C@@H](C(N)=O)N(C(=O)CC(c2ccccc2)c2ccccc2)C3)c1 (some centres not stated)	x	-67	n	x
Cc1cc(/C=C2\SC(=S)N(C)C2=O)c(C)n1-c1cccc(O)c1	x	-92	1.3µM	x
CNS(=O)(=O)c1cn(CC(=O)Nc2cccc(C(F)(F)F)c2)cc1S(=O)(=O)NC	x	+	n	n
COc1ccc(CC(=O)Nc2nc(C(C)(C)C)cs2)cc1	u	u	u	4.5µM
COc1ccc(-c2csc(C(O)c3cccc(OC)c3)n2)cc1 (configuration not stated)	x	-68	n	x
O=C(CC1C(=O)NCCN1Cc1c(F)cccc1Cl)NCCc1ccccn1 (configuration not stated)	x	n	n	x
COc1ccc2[nH]c(C)c(CCNC(=S)Nc3ccccc3OC)c2c1	x	n	n	x
O=C(/C=C/Nc1ccc(S(=O)(=O)Nc2ncccn2)cc1)c1cccs1	n	n	n	n
Cc1cc(C)cc(OCC(=O)N2CCC(c3nc4ccccc4s3)CC2)c1	n	n	n	n
C=CCn1c(C)cc(C(=O)CSc2nc3ccccc3[nH]2)c1C	u	-92	n	4.6µM
O=C(Nc1nc2ccc(Cl)cc2s1)c1ccc(N2CCCCC2)c([N+](=O)[O-])c1	u	-67	u	u
COCCCN1C(=O)C(=O)/C(=C(/O)c2ccc(OC)cc2)C1c1cccc(OC)c1 (configuration not stated)	n	-102	n	n
Cc1ccc2nc(NC(=O)CN3C(=O)C4CC=CCC4C3=O)sc2c1 (configuration not stated)	u	n	n	u
SMILES	MARV entry inh	HCMV antiviral	FMDV antiviral	LASV entry inh
O=C1CC(c2ccccc2)CC(O)=C1C=Nc1ccccc1 (configuration not stated)	n	n	n	u
Oc1ccccc1C1SC(c2ccccc2O)SC(c2ccccc2O)S1 (configuration not stated)	u	n	n	u
Cc1nn(C)cc1CNC(=O)c1cc2n(n1)C(C(F)(F)F)CC(c1cccs1)N2 (configuration not stated)	n	u	x	u
Cc1ccc(NC(=S)N/N=C/c2c(C)[nH]c3ccccc23)cc1	u	u	n	n
CCc1nc(N2CCCCC2C(=O)O)c2oc3ccccc3c2n1 (configuration not stated)	n	n	n	n
CC1(c2ccccc2)CC(C)(C)N(C(=O)c2ccccc2Cl)c2ccccc21 (configuration not stated)	n	n	28.2µM	n
CCc1ccc(CNC(=O)c2cccc(-n3c(C)nc4cccnc43)c2)cc1	x	n	u	n
Cc1ccc(S(=O)(=O)N2CCOC2CNC(=O)C(=O)NCCCN2CCOCC2)cc1 (configuration not stated)	x	-61	n	x
CCCCCOc1ccc(/C=C/c2c([N+](=O)[O-])c(=O)n(C)c(=O)n2C)cc1	u	-94	u	n
O=C(c1ccccc1)c1ccc(C(=O)N2CCN(c3ccc(O)cc3)CC2)cc1	x	-78	n	x
COc1cc(CNCCN2CCOCC2)ccc1OCc1ccc(Cl)cc1	u	n	n	n
CCOC(=O)c1c(CSc2ccc(CC)cc2)oc2ccc(O)c(CN(C)C)c12	4.5µM	-82	u	u
CCCOc1ccc(CNC(=O)Cn2c(=O)oc3ccccc32)cc1	n	n	n	x
C=CCn1c(O)c(C(C)=Nc2cccc(C(=O)O)c2)c(=O)[nH]c1=O	n	n	n	n
Brc1ccc2c(c1)C(c1cccs1)=NNC(c1cccnc1)=N2	u	n	n	n
CC(=O)OC1(c2ccccc2)CCN(C)CC1(C)C (configuration not stated)	x	-80	n	x
CCNc1nc(NCC)n2c(SCC(=O)N(CC)C3CCCCC3)nnc2n1	n	n	n	n
O=C(Cc1ccccc1[N+](=O)[O-])Nc1ccccc1C(=O)N1CCOCC1	n	n	n	10µM
CCn1c(C)[n+](Cc2ccccc2)c2ccc(Cl)cc21	n	-67	n	x
CCOC(=O)CSc1nnc(Cc2ccc(OC)cc2)n1-c1ccccc1	n	-108.7	n	n
CC1(C(=O)Nc2cccc(NS(C)(=O)=O)c2)CCN1CCc1ccccc1 (configuration not stated)	x	n	n	x
COc1ccccc1C(=O)N1c2ccccc2C(C)(c2ccc(Cl)cc2)CC1(C)C (configuration not stated)	x	-71.8	u	u
CC(C)C[C@@H](CO)N1CCN(Cc2ccc(Br)cc2)CCC1=O	x	u	n	x
Cc1ccc(C(=O)N(CCN2CCCCC2)CC2CCCN(C3CCCC3)C2)s1 (configuration not stated)	8.9µM	n	n	u
COc1ccc(-c2nc(NC(=O)C3CC(=O)N(c4ccc5c(c4)OCCO5)C3)sc2C)cc1 (configuration not stated)	u	-96.1	u	u
SMILES	MARV entry inh	HCMV antiviral	FMDV antiviral	LASV entry inh
CCOc1ccccc1CN1CCc2nc(N3CCN(c4ccccc4F)CC3)ncc2C1	x	-64	28µM	n
CCN(CC)c1ccc(NC(=O)c2cc(OC)cc(OC)c2)c(C)c1	u	-85	n	u
O=C(NCc1ccccc1F)c1cccc(NC(=O)N2CCSc3ncccc32)c1	x	+	n	n
COc1ccc(/C=C/c2ccc(=O)n(Cc3ccccc3)n2)cc1	n	n	n	5µM
CC(C)(C)OC(=O)CC[C@@H](C(=O)NCCCCCCCCCCC(=O)N1CCN(C(=O)OC(C)(C)C)CC1)n1cc(CCCCCNC(=O)OC(C)(C)C)nn1	x	n	n	x
COC(=O)C1=C(C)N=C2SC(C)C(=O)N2C1c1ccc(C(=O)OC)cc1 (configuration not stated)	u	-88	n	n
O=c1c(CCc2ccccc2)nc2cnc(N3CCNCC3)nc2n1C1CC1	x	x	n	x
Cc1noc(-c2ccc(C(F)(F)F)cc2)c1NC(=O)Nc1ccc(Cl)cc1	x	-88	u	x
C/C(=N\Nc1nc(C(C)(C)C)cs1)c1ccc(O)cc1	x	n	n	x
ClC1CCCCC1n1nnc2ccccc21 (configuration not stated)	u	n	n	n
O=c1oc2ccccc2cc1-c1nc2c(s1)CCCC2	u	n	n	2.9µM
O=c1c2[nH]c3ccccc3c2ncn1CCC1=CCCCC1	u	n	n	n
CC(=O)c1c(C)[nH]c(C(=O)OCC(=O)N2CCN(S(=O)(=O)c3ccc(C)cc3C)CC2)c1C	n	n	20µM	u
